Data on 8 molecules can be found in PubChem BioAssay (NCATS).

Results filed as inconclusive are left out. A call without a number means that no potency is given here. Activity calls are given as the source filed them. Calls come from the whole dose curve; as a rule, active = well fitted inhibition curve with a large enough effect; inconclusive = small, poorly fitted or top-dose-only effect; inactive = no such curve, though single readings can be large or run the other way. Where a SMILES comes first, the peptide text is derived from it. The star is where a group is joined. AFC = O=c1cc(C(F)(F)F)c2ccc(N*)cc2o1

This assay deals with Zika virus NS2B-NS3 protease (linked construct). Description: Primary screen NINDS Rhodamine qHTS for Zika virus inhibitors (AID 1347160). Note: nearly all actives have a fitted effect of over 55% in size. As to conditions: purified NS2B-NS3 protease, Rhodamine110 substrate fluorescence; series mostly up to 57.1 µM. The method in brief:
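Rhodamine110-peptide cleavage (1.5 µM substrate) by 25 nM linked NS2B-NS3 enzyme at pH 8.0 (Tris, Tween 20), after 15 min RT preincubation with compounds; 15-min fluorescence change normalized to controls and Hill-fitted.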
(In qHTS, concentration-response curves come from the screen itself.)
For the molecule `CC(=O)O[C@H]1CC[C@@]2(CI)C(=CC[C@@H]3[C@@H]2CC[C@]2(C)[C@@H]([C@H](C)CCCC(C)C)CC[C@@H]32)C1`, the activity change, negative = inhibition was 7.05% [at 10.7 µM] (inactive).

Consider `CC1(C)CC[C@]2(C(=O)O[C@@H]3O[C@H](CO)[C@@H](O)[C@H](O)[C@H]3O)CC[C@]3(C)C(=CCC4[C@@]5(C)C[C@@H](O)[C@H](O)C(CO)(CO)C5CC[C@]43C)C2[C@@H]1O` (stereo partly drawn), for which the Potency result is “inactive”.

For `O=c1c2cccnc2n(-c2cccc([N+](=O)[O-])c2)c(=O)n1Cc1ccncc1`, the Potency result is “inactive”.

As for `C=CC(C)(O)CC/C=C(/C)C(=O)OC1C(OC2OCC(OC3OC(CO)C(O)C(O)C3O)C(OC3OCC(O)C(OC4OC(C)C(O)C(O)C4O)C3O)C2O)COC(OC(=O)C23CCC(C)(C)CC2C2=CCC4C5(C)CCC(OC6OC(CO)C(OC7OC(CO)C(O)C(OC8OCC(O)C(O)C8O)C7O)C(O)C6O)C(C)(C)C5CCC4(C)C2(C)CC3O)C1O` (stereo not drawn), the activity change, negative = inhibition is 4.71% [at 10.7 µM] (inactive).

Regarding `CC1(C)NC2N(C1=O)c1ccccc1C2(O)CC(C(=O)O)n1cnc2ccccc2c1=O` (stereo not drawn), the Potency result was “inactive”.

Consider `CC(C)(O)C1CCC2(C)C3C(O)C4C(C13)C42CO` (stereo not drawn), for which the Potency entry was “inactive”.

Regarding `CC(=O)N[C@@H](CC(C)C)C(=O)N[C@@H](CCC(=O)O)C(=O)N[C@@H](CCC(=O)O)C(=O)N[C@@H](CC(=O)O)C(=O)Nc1ccc2c(C(F)(F)F)cc(=O)oc2c1` (Ac-LEED-{AFC}), the Potency entry was “inactive”.

Turning to `COc1cc(C)c(C(=O)O[C@H]2[C@@H](O)[C@H](n3ccc(=O)[nH]c3=O)O[C@@H]2CO)c(OC)c1`, the Potency result was “inactive”.
